Lassa entry inh: inhibitors of Lassa virus binding or cell entry. Lassa virus pseudotype entry inhibition, cell reporter. Potency, µM (highest dose often 37.9 µM), usual class: inhibitors. 300,000 compounds, 1.2% hits. AID 540256; calls by dose curve; tested in HEK293 cells; note: nearly all actives have a fitted effect of over 50% in size
Pf growth 96h: P. falciparum growth inhibition at 96 hour, primary screen for plastid delayed-death inhibitors. P. falciparum luciferase reporter growth, 96 h. Potency, µM (series often up to 28.7 µM), most hits filed as inhibitors. 320,000 compounds, 6.9% hits
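Plates of compound plus infected erythrocytes (2% hematocrit, 0.05% parasitemia final) incubate 96 hours, 37 C, 5% CO2. Detection reagent added; reduced luminescence from the parasites' luciferase reporter flags inhibition.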
CHX counter: counter-screen for Shiga toxin inhibitors: cycloheximide protein synthesis inhibition; cell reporter, cycloheximide protein synthesis inhibition counterscreen; max response, %; 300,000 compounds, 12% hits; in the data active = max response mostly above about 13%, no sharp cut-off; inactive = mostly below about 14%; note: read at 38.3 µM for the half of the compounds with a filed dose
Marburg entry inh: inhibitors of Marburg virus binding or cell entry; Marburg virus pseudotyped entry inhibition, cell reporter; Potency, µM (top dose mostly 37.8 µM), hits mostly inhibitors; 300,000 compounds, 1.8% hits; calls by dose curve; tested in HEK293 cells
Shiga toxin inh: Shiga toxin inhibition; Vero cells, Shiga toxin protein synthesis inhibition reporter; inhibition, % at 38.7 µM; 290,000 compounds, 9.2% hits; AID 2315; in the data active = inhibition mostly above about 28%, no sharp cut-off; inactive = mostly below about 43%
Pf growth 48h: inhibits P. falciparum growth in the first generation, 48 h; P. falciparum luciferase growth in erythrocytes, 48 h; Potency, µM (series often up to 28.7 µM), actives largely listed as inhibitors; 310,000 compounds, 5.9% hits; AID 504832
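Here the parasites carry a stable luciferase gene and grow inside erythrocytes in Albumax-based RPMI medium with compound for one erythrocytic cycle. Activity is scored as loss of luminescent signal.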
Large screens that a line does not name were inactive. An excerpt weighted towards active compounds, which were near 19% of everything screened. Unless noted, calls come from the whole dose curve; as a rule, active = well fitted inhibition curve with a large enough effect; inconclusive = small, poorly fitted or top-dose-only effect, or another doubt; inactive = no such curve, though single readings can be large or run the other way.

O=C(Cc1ccc([N+](=O)[O-])cc1)OCc1c(F)cccc1Cl	CHX counter 17
COc1ccc(CNc2ncc(-c3ccc(Br)cc3)n2C)cc1OC	Pf growth 96h 13µM, Pf growth 48h inconclusive (no result: Lassa entry inh, Marburg entry inh)
Cc1ccc(NC(=S)N2CCOCC2)cc1	none
O=C(N/N=C/c1ccncc1)c1sc2ccccc2c1Cl	Pf growth 96h inconclusive (no result: Lassa entry inh, Marburg entry inh)
CCOC(=O)c1c(N/N=C/c2ccncc2)n[nH]c1C	Shiga toxin inh 50
COc1cc(O)c(C(CC(=O)N2CCCC(C)C2)c2ccc(N(C)C)cc2)c(OC)c1 (stereo unspecified)	Pf growth 96h inconclusive, Pf growth 48h inconclusive (no result: Lassa entry inh, Marburg entry inh)
Cc1ccccc1NC(=O)c1ccc(NS(=O)(=O)c2cc(C(C)(C)C)cc(C)c2C)cc1	Lassa entry inh inconclusive, Marburg entry inh inconclusive
COc1ccc(C(=O)NCCc2nnc3ccc(SCC(=O)Nc4ccccc4F)nn23)cc1	none
COc1cc(/C=N/n2cnnc2)ccc1OCc1ccccc1	CHX counter 22
CCOC(=O)Cn1nc(NC(=O)c2ccc(C(=O)OC)cc2)cc1C	CHX counter 19
C[C@H]1CCC[C@H](O)CCCCCc2cc(O)cc(O)c2C(=O)O1	Pf growth 96h 12µM, Pf growth 48h inconclusive (no result: Lassa entry inh)
Cn1c(=O)n(C)c2cc(/C=N/N=C3/NC(=O)C(CC(=O)O)S3)ccc21 (stereo unspecified)	Marburg entry inh inconclusive
COc1ccc(-n2c(C)cc(-c3csc(N)n3)c2C)cc1	Pf growth 96h inconclusive, Pf growth 48h 13.1µM
O=C(NCc1cccnc1)C1CC(c2cccc(Br)c2)=NO1 (stereo unspecified)	none (no result: Lassa entry inh, Marburg entry inh)
Cc1ccc(S(=O)(=O)NCC(=O)NCC(=O)OCc2c(F)cccc2Cl)cc1	CHX counter 13.1, Pf growth 48h inconclusive
Cc1ccc(-c2cc(N)n(-c3ccc(F)cc3)n2)cc1	CHX counter 49, Marburg entry inh inconclusive, Shiga toxin inh 67
O=C(c1cccc(C(F)(F)F)c1)N1CCC(O)(CS(=O)(=O)Cc2ccccc2)CC1	none
C=CCc1cccc(/C=N/NC(=O)CCC(=O)Nc2ccc(F)cc2)c1O	Lassa entry inh inconclusive, Pf growth 96h inconclusive, Marburg entry inh 13µM
Cc1noc(C)c1-c1ccc2ncnc(NCc3cccc(-c4ccccc4)c3)c2c1	Pf growth 96h 3.7µM, Pf growth 48h inconclusive (no result: Lassa entry inh, Marburg entry inh)
CCn1c(-c2nonc2N)nc2c(C#CC(C)(C)O)nc(OC(CN)c3ccccc3)cc21 (stereo unspecified)	Lassa entry inh 8.9µM (no result: Pf growth 96h, CHX counter, Marburg entry inh, Shiga toxin inh, Pf growth 48h)
Cc1cccc(-c2noc(CNC(=O)c3ccco3)n2)c1	Marburg entry inh inconclusive
CCCC(=O)Nc1nnc(SCc2cc(=O)n3ccccc3n2)s1	none (no result: Pf growth 96h, CHX counter, Marburg entry inh, Shiga toxin inh, Pf growth 48h)
O=C(NC1CCCCCC1)C(=S)NCCc1ccccc1	Pf growth 96h 10.4µM
Fc1ccc2nc(N3CCOCC3)sc2c1	CHX counter 35, Shiga toxin inh 107
COC(=O)CCC(=O)N1CCCC(C(=O)c2cc(F)ccc2F)C1 (stereo unspecified)	none
CCOC(=O)Oc1c(OC)cc(C(=O)O[C@H]2C[C@H]3CN4CCc5c([nH]c6cc(OC)ccc56)[C@@H]4C[C@H]3[C@@H](C(=O)OC)[C@@H]2OC)cc1OC	Pf growth 96h 1.3µM, Pf growth 48h 1.6µM (no result: Lassa entry inh, CHX counter, Marburg entry inh, Shiga toxin inh)
CCn1c(SCC(=O)c2ccc(Cl)cc2)nnc1-c1ccoc1C	Pf growth 96h 15µM, CHX counter 33, Shiga toxin inh 17, Pf growth 48h inconclusive
c1coc(C2=Nc3cccc4cccc(c34)N2)c1	Pf growth 48h inconclusive
Cc1ccc(-c2ccc(=O)n(Cc3c(F)cccc3Cl)n2)cc1	CHX counter 20.0, Marburg entry inh inconclusive, Pf growth 48h 13.1µM
Cc1cccc(/C=N\N=C\c2cccc(C)c2)c1	Pf growth 96h 7.4µM, CHX counter 53, Pf growth 48h inconclusive (no result: Shiga toxin inh)
COc1ccc(C2c3[nH]c4ccccc4c3CCN2CCCn2cccn2)c(F)c1 (stereo unspecified)	Lassa entry inh inconclusive, Marburg entry inh inconclusive, Pf growth 48h inconclusive
CCOC(=O)c1ccccc1Nc1nc2ccc(C)cc2n2nnnc12	Lassa entry inh inconclusive (no result: Pf growth 96h, CHX counter, Shiga toxin inh, Pf growth 48h)
CN(C)c1cccc(-c2nnc(SCCCC#N)o2)c1	Lassa entry inh inconclusive, Pf growth 96h inconclusive, CHX counter 49, Marburg entry inh inconclusive, Shiga toxin inh 91
CC1Cc2cc(/C(O)=C3/C(=O)C(=O)N(CCCn4ccnc4)C3c3ccco3)ccc2O1 (stereo unspecified)	Pf growth 96h 0.21µM, CHX counter 33, Marburg entry inh inconclusive, Shiga toxin inh 113
COc1ccc(NC(=O)CCCOc2cc(=O)n(C)c3ccccc23)c(OC)c1	none (no result: Pf growth 96h, CHX counter, Shiga toxin inh, Pf growth 48h)
O=C(CCn1cnc(-c2ccccc2)c1-c1ccccc1)N/N=C/c1ccccc1O	Lassa entry inh 23µM, Marburg entry inh inconclusive
Cc1ccc(C)c(NC(=O)COC(=O)c2ccc3c(c2)OCO3)c1	none (no result: Lassa entry inh, Marburg entry inh)
O=C(N/N=C/c1ccc(Br)cc1)c1cc[n+]([O-])cc1	none
O=C(Nc1ccc(COc2ccccc2)cc1)Oc1ccccc1N1CCOCC1	Lassa entry inh inconclusive, CHX counter 17
O=C(CSc1nnc2ccc(-c3ccccn3)nn12)NCCc1ccccc1	Lassa entry inh inconclusive (no result: CHX counter, Shiga toxin inh)
CCC(=O)Nc1cccc(NC(=O)CSc2nnc(-c3ccc(NS(C)(=O)=O)cc3)n2CC)c1	none
COc1ccccc1N1CCN(C(=O)c2cc(C)on2)CC1	none
COC(=O)Cn1ncc2c3ccccc3n(Cc3ccccc3)c2c1=O	Pf growth 96h 5.2µM, Pf growth 48h inconclusive
CN1CCN(C(=S)SCc2nc(N)nc(Nc3ccc(F)cc3)n2)CC1	CHX counter 19, Pf growth 48h inconclusive (no result: Lassa entry inh, Marburg entry inh)
Cc1ccc(C(C(=O)NC2CCCC2)N(Cc2ccccc2)C(=O)c2csnn2)o1 (stereo unspecified)	Pf growth 96h inconclusive
CCOc1cc2[nH]c(=O)n(CCCCCC(=O)NC3CCCC3)c(=O)c2cc1OCC	Pf growth 96h 10µM, Pf growth 48h inconclusive (no result: Lassa entry inh, Marburg entry inh)
COc1ccc2c(c1)c(CCN1CCOCC1)c(C)n2C(=O)c1cccc(Cl)c1Cl	Lassa entry inh 23µM, Marburg entry inh inconclusive (no result: Pf growth 96h, CHX counter, Shiga toxin inh, Pf growth 48h)
CC(=O)c1ccc(-c2nc3ccccc3n2C)o1	CHX counter 36, Shiga toxin inh 57
O=C(NCCN1CCOCC1)c1c(O)nc2ccccn2c1=O	none (no result: Lassa entry inh, Marburg entry inh)
COc1ccccc1NS(=O)(=O)c1cccc(NC(=O)NCCCl)c1	Pf growth 96h 12µM (no result: Lassa entry inh, Marburg entry inh)
CCOc1ccccc1NC(=O)NC1(C(=O)N2CCN3CCCC3C2)CCCCC1 (stereo unspecified)	none
CCN1CCN(c2cc(N3CCCC3)c([N+](=O)[O-])cc2F)CC1	none
CCCn1c(NC(=O)c2ccc(Cl)c(S(=O)(=O)N3CCCC3)c2)nc2ccccc21	Lassa entry inh inconclusive, Pf growth 96h 5.2µM, Marburg entry inh inconclusive, Pf growth 48h 5.9µM

High-throughput results deposited in PubChem by National Center for Advancing Translational Sciences (NCATS).
